Source: PubChem
This is one part of a sample in which hits are shown more often than they occur.
miR122 inh: raises miR-122 sensor activity in Huh7 cells; Huh7 psiCHECK-miR122 Renilla luciferase sensor, 48 h; AID 623901; activation, % at 12.5 µM; 0.14% of 340,000 active;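 active = mean activation of 30% or more, with every replicate also reaching 30%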;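 note: 0% = median of neutral control wells and 100% = median of positive control wells; higher luciferase signal means stronger suppression of miR-122 activity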
Starred values were filed as active, the others as inactive.

SMILES	miR122 inh
COc1ccc(C(NC(C)=O)c2cc(Cl)c3cccnc3c2O)cc1 (stereo unspecified)	72*
C[C@@H]1CN([C@@H](C)CO)S(=O)(=O)c2ccc(-c3ccccc3)cc2O[C@H]1CN(C)Cc1ccccc1C(=O)O	-5
C[C@H](CO)N1C[C@H](C)[C@@H](CN(C)C(=O)C2CCOCC2)Oc2cc(C#Cc3ccncc3)ccc2S1(=O)=O	34*
CCCN(C)C[C@@H]1Oc2cc(C#CC(C)C)ccc2S(=O)(=O)N([C@@H](C)CO)C[C@@H]1C	5
C[C@@H]1CN([C@H](C)CO)S(=O)(=O)c2ccc(C#C[C@@H](C)O)cc2O[C@H]1CN(C)Cc1cccnc1	2
COc1ccc(NS(=O)(=O)c2ccc3ccccc3c2)c2ncccc12	-104
CN1C(=O)c2cc(NC(=O)NCc3ccccc3)ccc2OC[C@@H]2O[C@H](CC(=O)NCC3CCCCC3)CC[C@@H]21	-173
C[C@H]1CN([C@@H](C)CO)C(=O)c2cc(-c3ccc(C(=O)N(C)C)cc3)cnc2O[C@H]1CN(C)Cc1ccc(C(=O)O)cc1	3
C[C@@H]1CN([C@H](C)CO)S(=O)(=O)c2ccc(-c3cccc(C(=O)N(C)C)c3)cc2O[C@H]1CN(C)C(=O)Nc1ccccc1	-13
CN(C)C(=O)c1ccc(-c2ccc([C@H]3[C@@H](CO)N4CCCCN(C(=O)C5CCCC5)C[C@@H]34)cc2)cc1	30*
O=C(Nc1ccc(S(=O)(=O)NCC2CCCO2)cc1)c1cccc(F)c1 (stereo unspecified)	-91
OC(CNCCC1C=Nc2ccccc21)Cn1c2ccc(Cl)cc2c2cc(Cl)ccc21 (stereo unspecified)	55*
C[C@H](O)C#Cc1ccc2c(c1)O[C@@H](CN(C)Cc1cccnc1)[C@@H](C)CN([C@@H](C)CO)S2(=O)=O	-2
C[C@H](O)C#Cc1ccc2c(c1)O[C@@H](CN(C)Cc1cccnc1)[C@@H](C)CN([C@H](C)CO)S2(=O)=O	3
COc1ccc(S(=O)(=O)Nc2cccc3c2O[C@@H](CN(C)Cc2ccc(C(F)(F)F)cc2)[C@H](C)CN([C@H](C)CO)C3=O)cc1	-102
O=C(Nc1ccc(Br)c(Cl)c1)c1ccco1	-144
CC(=O)N1[C@H](CNC(=O)CN(C)C)[C@@H](c2ccc(C3=CCCCC3)cc2)[C@@H]1CO	-292
CCCCCCCN(C(=O)CCl)c1cccc(C)c1	66*
C/C=C/c1ccc([C@H]2[C@@H](CO)N(c3nc(CC)cs3)[C@H]2CNC(C)C)cc1	-92
C/C=C/c1ccc2c(c1)O[C@H](CN(C)C(=O)c1cccnc1)[C@@H](C)CN([C@@H](C)CO)S2(=O)=O	-13
C[C@@H]1CN([C@@H](C)CO)C(=O)c2cc(-c3cncnc3)cnc2O[C@H]1CN(C)Cc1ccncc1	-1
COc1cccc(-c2cnc3c(c2)C(=O)N([C@H](C)CO)C[C@H](C)[C@H](CN(C)C(=O)CC2CC2)O3)c1	-16
C[C@H]1CN([C@@H](C)CO)C(=O)c2cc(C#CC3CC3)cnc2O[C@@H]1CN(C)C	4
COc1ccc(NC(=O)N(C)C[C@@H]2Oc3ncc(-c4cc5ccccc5o4)cc3C(=O)N([C@H](C)CO)C[C@@H]2C)cc1	8
CCn1c(SCC(=O)Nc2ccc(N3CCOCC3)cc2)nnc1-c1ccc(OC)cc1	-142
SMILES	miR122 inh
C[C@H](CO)N1C[C@H](C)[C@@H](CN(C)C)Oc2ncc(-c3cccc(C#N)c3)cc2C1=O	6
C[C@H]1CN([C@@H](C)CO)C(=O)c2cc(C#Cc3ccc(F)cc3)cnc2O[C@H]1CN(C)CC1CCOCC1	8
COc1cccc(C2NC(=S)NC(C)=C2C(=O)c2ccccc2)c1OC (stereo unspecified)	-147
CCCNC(=O)C[C@H]1CC[C@H]2[C@@H](COc3ccc(NC(=O)c4cc(F)cc(F)c4)cc3C(=O)N2C)O1	53*
C[C@H]1CN([C@@H](C)CO)C(=O)c2cc(C#CCc3ccccc3)cnc2O[C@@H]1CN(C)Cc1ccccn1	1
COc1ccc(CN(C)C[C@@H]2Oc3c(NC(=O)C4CCCCC4)cccc3C(=O)N([C@H](C)CO)C[C@H]2C)cc1	-98
CCCNC(=O)N(C)C[C@H]1Oc2cc(C#Cc3cccc(F)c3)ccc2S(=O)(=O)N([C@@H](C)CO)C[C@H]1C	3
C/C=C/c1ccc2c(c1)O[C@H](CN(C)C(=O)CC1CC1)[C@H](C)CN([C@@H](C)CO)S2(=O)=O	-6
Cc1ccc(NC(=O)CN(C)C(=O)Cn2ncc(Cl)c(Cl)c2=O)cc1	71*
C[C@H]1CN([C@@H](C)CO)S(=O)(=O)c2ccc(C#Cc3ccccc3)cc2O[C@@H]1CN(C)C(=O)Nc1ccccc1	-29
CCCN1C[C@@H](C)[C@H](OC)CN(C)C(=O)c2ccc(NC(=O)COC)cc2OC[C@@H]1C	-9
C[C@H](CO)N1C[C@H](C)[C@@H](CN(C)Cc2cncnc2)Oc2cc(-c3cncnc3)ccc2S1(=O)=O	5
C[C@H](O)C#Cc1ccc2c(c1)O[C@H](CN(C)C(=O)c1ccncc1)[C@H](C)CN([C@@H](C)CO)S2(=O)=O	16
COc1ccc(NS(=O)(=O)c2cc(NS(=O)(=O)c3cccs3)ccc2C)cc1	-94
CC(C)CC#Cc1cnc2c(c1)C(=O)N([C@@H](C)CO)C[C@@H](C)[C@H](CN(C)Cc1ccc(F)cc1)O2	6
C[C@H](CO)N1C[C@H](C)[C@H](CN(C)C(=O)CC2CC2)Oc2cc(C3=CCCCC3)ccc2S1(=O)=O	-3
CC(C)CC#Cc1cnc2c(c1)C(=O)N([C@@H](C)CO)C[C@@H](C)[C@@H](CN(C)C(=O)Nc1cccc(F)c1)O2	0
C[C@@H]1CN([C@@H](C)CO)C(=O)c2cc(C#Cc3ccc(F)cc3)cnc2O[C@@H]1CN(C)C(=O)c1ccccc1F	10
CCCN(C)C[C@H]1Oc2ncc(C#CC3CCCCC3)cc2C(=O)N([C@H](C)CO)C[C@H]1C	3
COc1cccc(-c2ccc3c(c2)O[C@H](CN(C)C(=O)C2CCCCC2)[C@H](C)CN([C@H](C)CO)S3(=O)=O)c1	-15
C/C=C/c1cnc2c(c1)C(=O)N([C@@H](C)CO)C[C@@H](C)[C@@H](CN(C)C(=O)Cc1cccnc1)O2	-5
C/C=C/c1ccc2c(c1)O[C@@H](CN(C)C(=O)CC1CC1)[C@H](C)CN([C@@H](C)CO)S2(=O)=O	5
Cc1noc(C)c1NC(=O)N(C)C[C@H]1Oc2ncc(C#CCC(C)C)cc2C(=O)N([C@@H](C)CO)C[C@H]1C	6
COc1cccc(C#Cc2ccc3c(c2)O[C@H](CN(C)C(=O)CN2CCOCC2)[C@@H](C)CN([C@@H](C)CO)S3(=O)=O)c1	-18
Cc1cc(C(=O)Nc2cccc3c2O[C@H](CN(C)Cc2ccc(C(F)(F)F)cc2)[C@@H](C)CN([C@H](C)CO)C3=O)n(C)n1	-276
COCC#Cc1cnc2c(c1)C(=O)N([C@H](C)CO)C[C@H](C)[C@H](CN(C)C(=O)Cc1ccccc1)O2	-11
COCC#Cc1cnc2c(c1)C(=O)N([C@H](C)CO)C[C@@H](C)[C@@H](CN(C)C(=O)Cc1ccccc1)O2	1
COCC(=O)N(C)C[C@@H]1Oc2cc(C#CC3CC3)ccc2S(=O)(=O)N([C@@H](C)CO)C[C@H]1C	-1
